Compounds with a hit are over-represented: about 1.6% of the library has one in this group of screens.
sEH act: soluble epoxide hydrolase (human) activation | P34913 | AID 717 | purified human sEH enzymatic activity, activator screen | actives 0.04% (n = 91,000) | activation, % at 2 µM; in the data active = activation above about 37%
PLK1 PBD inh: Plk1 (human) PBD binding inhibition; actives 0.13% (n = 97,000); P53350; inhibition, %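 (tested at about 20 µM)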; AID 693; Plk1 PBD phosphopeptide binding, fluorescence polarization; in the data active = inhibition above about 34%, passing the limit was not always enough
Target sequence (P53350 whole entry, looked up): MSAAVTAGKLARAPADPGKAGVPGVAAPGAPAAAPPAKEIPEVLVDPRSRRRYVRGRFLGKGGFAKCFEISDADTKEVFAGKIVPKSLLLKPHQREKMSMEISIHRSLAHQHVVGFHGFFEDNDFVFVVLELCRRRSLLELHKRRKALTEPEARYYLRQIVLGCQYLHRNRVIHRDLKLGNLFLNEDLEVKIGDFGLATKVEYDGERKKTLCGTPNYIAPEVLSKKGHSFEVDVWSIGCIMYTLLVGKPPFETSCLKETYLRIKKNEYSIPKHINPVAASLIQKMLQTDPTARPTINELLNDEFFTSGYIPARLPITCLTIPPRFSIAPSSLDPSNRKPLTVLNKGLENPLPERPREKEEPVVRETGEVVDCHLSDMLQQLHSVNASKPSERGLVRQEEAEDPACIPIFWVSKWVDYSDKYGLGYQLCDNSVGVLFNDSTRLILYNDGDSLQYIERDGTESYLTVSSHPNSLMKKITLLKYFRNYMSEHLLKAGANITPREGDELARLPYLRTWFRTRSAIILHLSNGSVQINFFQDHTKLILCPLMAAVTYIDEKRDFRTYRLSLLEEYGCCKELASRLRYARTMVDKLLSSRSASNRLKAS
PTK2B oligo ant: Pyk2 (human) oligomerization antagonism. Q14289. Q293 cells, Pyk2 FERM NanoBiT luminescence; hits give low values. z-score (the deposit names both 25 µM and 10 µM). actives 0.83% (n = 99,000);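 active = Z-score of -3 or lower, scaled per plate to the spread of control and sample wells; inactive = z-score above -3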;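 note: negative z-score means lost luminescence so less FERM oligomerization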
sEH inhibitor: soluble epoxide hydrolase (human) inhibition; P34913; recombinant human sEH enzymatic activity assay; inhibition, % at 2 µM; actives 0.34% (n = 91,000); AID 707; in the data active = inhibition above about 80%
PLK1 kinase inh: inhibitors of human PLK1 kinase; P53350; recombinant PLK1 kinase, TR-FRET peptide phosphorylation; inhibition, % at 10 µM; actives 0.53% (n = 97,000); AID 619;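 active = inhibition of 50% or more in the single-concentration screen; inactive = inhibition below 50%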
PLK1 confirm: confirmation of human PLK1 kinase inhibitors | shares compounds with PLK1 kinase inh | recombinant PLK1 kinase, TR-FRET peptide phosphorylation | inhibition, % at 10 µM | actives 20% (n = 210);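 active = inhibition at or above 50% in each of two repeat confirmation tests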
Plk1 interf: interferes with the Plk1 assay readout, not true inhibition | 210 tested, under 10 active | inhibition (interference), % at 10 µM | Plk1 TR-FRET assay interference, compound added post-reaction | shares compounds with PLK1 kinase inh;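 active = both duplicate runs show 50% or greater inhibition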
Redox H2O2 DR: counter-screen for Plk1 PBD inhibitors: redox cycling H2O2 generation; EC50, µM; 120 tested, under 10 active; DTT; shares compounds with PLK1 PBD inh; call rule not given here
Large screens that a line does not name were inactive (follow-up assays come after a bar, where shown).

O=C(Cn1nnc2ccccc21)OCC(=O)c1ccccc1	none
COc1cccc(-c2nnc(SCC(N)=O)n2-c2ccc(Cl)cc2)c1	none
CCn1c(=S)sc2c(=O)n(-c3ccccc3)c(SC)nc21	none
CC(OC(=O)c1snc(C(=O)NC2CCCCC2)c1N)C(=O)NC1CCCCC1 (stereo unspecified)	none
S=c1[nH]nc(COc2ccc(Cl)cc2)o1	none (no result: sEH act, PLK1 PBD inh, sEH inhibitor, PLK1 kinase inh)
CN1CCN(C(=S)NCCc2ccccc2)CC1	none
Cc1[nH]c2ccccc2c1SCC(=O)O	none
CCCCOCCCNC(=O)CCCOc1ccccc1	none
CCCc1[nH]nc2c1C(c1ccccc1OC)C(C#N)=C(N)O2 (stereo unspecified)	none
COCCN(C(=O)CCC(=O)Nc1ccccn1)C(C(=O)NC1CCCC1)c1ccc(OC)cc1 (stereo unspecified)	none
CCOC(=O)c1c(NC(C)=O)sc2c1CCCNC2=O	none
CC1(C)CC(=O)c2cn3nc(C(F)(F)F)nc3nc2C1	none
CCCCOC(=O)CCn1c(=S)oc2ccccc21	PLK1 kinase inh 124.8 | PLK1 confirm inactive | Plk1 interf inactive
CCCCNC(=O)CN(c1cccc(Br)c1)S(C)(=O)=O	none
CCC(=O)Nc1ccccc1C(=O)NC1CCCCC1	PLK1 PBD inh 40.5 | Redox H2O2 DR inactive
Cc1cc(N)ccc1N1CCCC1	PLK1 kinase inh 80.0 | PLK1 confirm inactive | Plk1 interf inactive
O=C(O)COc1ccc(Br)cc1/C=N/O	PLK1 PBD inh 44.5 | Redox H2O2 DR inactive
O=C1CN(C(=O)CN2CCCC2)C(c2ccccc2)c2cc(Br)ccc2N1 (stereo unspecified)	none
O=C(NCCCN1CCOCC1)c1cc(-c2ccc3c(c2)OCO3)nc2ccccc12	PLK1 kinase inh 71.6 (no result: sEH act, PTK2B oligo ant, sEH inhibitor) | PLK1 confirm inactive | Plk1 interf inactive
CC1CN(C2CCN(C(=O)c3ccccc3Cl)CC2)CC(C)O1 (stereo unspecified)	none (no result: sEH act, sEH inhibitor)
CCOC(=O)Cc1c(C)[nH]c(=S)[nH]c1=O	none
Cc1nc2cccc(C)n2c(=O)c1Cl	PLK1 PBD inh 42.5 | Redox H2O2 DR inactive
CC1(c2ccccc2)NC(=O)N(CC(=O)Nc2ccc3c(c2)OCO3)C1=O (stereo unspecified)	PLK1 kinase inh 90.7 | PLK1 confirm inactive | Plk1 interf inactive
CS(=O)(=O)N(CC(=O)N1CCCCC1)c1sc2c(c1C#N)CCCC2	none
NNc1ncnc2c1cnn2-c1ccccc1	PLK1 kinase inh 75.3 | PLK1 confirm 68.0 | Plk1 interf inactive
COc1ccc(C2C(C(C)=O)=C(C)Nc3ncnn32)cc1OC (stereo unspecified)	none
COc1ccc(S(=O)(=O)Cc2ccc(C(=O)N3CCN(c4cccc(C)c4)C(C)C3)o2)cc1 (stereo unspecified)	PLK1 kinase inh 72.9 (no result: sEH act, PTK2B oligo ant, sEH inhibitor) | PLK1 confirm inactive | Plk1 interf inactive
Cc1ccc(NC(=O)C2CC=CCC2C(=O)N2CCCCC2)cc1 (stereo unspecified)	PLK1 PBD inh 43 | Redox H2O2 DR inactive
CCN(CC)c1ccc(-c2nc3cnccc3n2C)cc1	none (no result: sEH act, PLK1 PBD inh, sEH inhibitor, PLK1 kinase inh)
NC(=O)Cn1c(S(=O)(=O)Cc2ccccc2)nc2ccccc21	PLK1 PBD inh 43 | Redox H2O2 DR inactive
CCc1cc(=O)oc2cc(OCC(=O)N(CC)CC)c(Cl)cc12	PLK1 kinase inh 71.7 (no result: sEH act, PTK2B oligo ant, sEH inhibitor) | PLK1 confirm inactive | Plk1 interf inactive
CCc1c(C)nc2cc(-c3ccc(OC)c(OC)c3)nn2c1NCC1CC1	none
COc1cc(C2C(C(=O)OC(C)C)=C(C)Nc3ncnn32)cc(OC)c1OC (stereo unspecified)	PLK1 kinase inh 81.2 (no result: sEH act, PTK2B oligo ant, sEH inhibitor) | PLK1 confirm inactive | Plk1 interf inactive
Cc1ccc2c(c1)C(c1ccccc1)N(C(=O)C(C)C)CC(=O)N2 (stereo unspecified)	PLK1 kinase inh 70.7 (no result: sEH act, PTK2B oligo ant, sEH inhibitor) | PLK1 confirm inactive | Plk1 interf inactive
Cc1ccc(Cl)cc1N1CCN(S(=O)(=O)c2ccc3c(c2)oc(=O)n3C)CC1	PLK1 PBD inh 39 (no result: sEH act, sEH inhibitor) | Redox H2O2 DR inactive
Cc1c(NC(=O)C(C)N2C(=O)C3C4C=CC(C4)C3C2=O)c(=O)n(-c2ccccc2)n1C (stereo unspecified)	PLK1 kinase inh 70.8 (no result: sEH act, PTK2B oligo ant, sEH inhibitor) | PLK1 confirm inactive | Plk1 interf inactive
O=c1c2c([nH]c3ccc(Br)cc13)CCCC2	none (no result: sEH act, PLK1 PBD inh, sEH inhibitor, PLK1 kinase inh)
COc1ccccc1N1C(N)=NC(N)=NC1(C)C	PLK1 kinase inh 79.4 (no result: sEH act, sEH inhibitor) | PLK1 confirm inactive | Plk1 interf inactive
Cc1ccc(S(=O)(=O)CCc2nnc(N)s2)cc1	none
O=C(Nc1cccnc1)c1cnn2cccnc12	PLK1 kinase inh 76.2 | PLK1 confirm 62.5 | Plk1 interf inactive
CCOC(=O)CCS(=O)(=O)c1ccc(-c2ccc(S(=O)(=O)CCC(=O)OCC)cc2)cc1	none
O=C(COc1ccccc1C(=O)N/N=C\c1ccc(O)c(O)c1)N/N=C/c1ccc(O)c(O)c1	PLK1 kinase inh 85.5 | PLK1 confirm 71.7 | Plk1 interf 68.8
O=c1ccc2cc3c([nH]c4ccc(Br)cc43)oc-2c1O	PLK1 kinase inh 71.3 | PLK1 confirm inactive | Plk1 interf inactive
COC(=O)C(/C=N/OCc1ccc([N+](=O)[O-])cc1)NC(=O)c1cccc(Cl)c1 (stereo unspecified)	none
COC(=O)CCc1c(C)[nH]c(=S)[nH]c1=O	PLK1 PBD inh 45.2 | Redox H2O2 DR inactive
O=c1[nH]cnc2cc(-c3ccccc3)sc12	PLK1 kinase inh 79.6 | PLK1 confirm 72.6 | Plk1 interf inactive
Cc1cccc(Oc2nc(-c3ccccc3)cc(C)c2S(C)(=O)=O)c1C	none
COc1ccccc1C1SCCN1S(=O)(=O)c1cccc(C(F)(F)F)c1 (stereo unspecified)	PLK1 PBD inh 51.2 | Redox H2O2 DR inactive
Cc1cccc(N=Nc2c(N)n[nH]c2-c2ccc(Cl)cc2)c1	PLK1 kinase inh 70.7 | PLK1 confirm 58.8 | Plk1 interf inactive
CCCc1[nH]nc2c1C(c1ccc(O)c(OC)c1)C(C#N)=C(N)O2 (stereo unspecified)	PLK1 kinase inh 109.2 | PLK1 confirm inactive | Plk1 interf inactive
COC(=O)c1[nH]c2ccc(Cl)cc2c1NC(=O)CN1CCC(C(N)=O)CC1	PLK1 kinase inh 71.9 (no result: PTK2B oligo ant) | PLK1 confirm inactive | Plk1 interf inactive
COc1ccc(NS(=O)(=O)c2cccc(C(=O)N/N=C(\C)c3ccc(-n4ccnc4)cc3)c2)cc1	none
Cc1cccc2[nH]c3c(N4CCN(C(=O)c5ccco5)CC4)ncnc3c12	PLK1 PBD inh 51 | Redox H2O2 DR inactive
O=C(CSc1nnc(Cc2ccccc2)o1)Nc1ccc2c(c1)OCO2	none
COc1ccc(C2SCCN2S(=O)(=O)c2ccc(F)cc2)cc1OC (stereo unspecified)	none (no result: sEH act, sEH inhibitor)
CC(=O)Nc1ccc(C(=O)CSc2ncn(-c3ccccc3)n2)cc1	PLK1 kinase inh 83.5 | PLK1 confirm inactive | Plk1 interf inactive
CCOC(=O)c1c(C)n(C)c2ccc(OCC(O)CN3CCN(C)CC3)cc12 (stereo unspecified)	PLK1 kinase inh 75.2 (no result: sEH act, PTK2B oligo ant, sEH inhibitor) | PLK1 confirm inactive | Plk1 interf inactive

Assay outcomes as filed in PubChem BioAssay.
